# Source: PubChem BioAssay AID1159580 (chemical genetic matrix, 2015)
# Hit rate of the full screen: of about 5,500 compounds, about 2,000 (36%) were called active. Not shown: some 18% with an inconclusive outcome. The list shows a part of the results. Unmarked numbers belong to inactive results. No stated cut-off is given here; in the data, active means normalized growth mostly below about 0.91 (no sharp cut-off); inconclusive means no clear call, values can overlap the other calls; inactive means mostly above about 0.92.
# Experiment: chemical genetic growth profiling, strain panel (AID 1159580);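 further: tested at 20 µM; growth read once vehicle control cultures reached saturation at 30 °C; 1 = growth at the plate median or of vehicle wells; lower values mean less growth of the strain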
# Conditions: S. cerevisiae deletion strains, growth OD
smiles,measurement,setting,value
C=C1CC2C(CCC3(C)C(=O)CCC23)C2(C)C=CC(=O)C=C12 (stereo unspecified),normalized growth,"locus YAL021C, strain ccr4, hits give low values",0.958
same,normalized growth,"locus YAL026C, strain drs2, hits give low values",0.905 (active)
same,normalized growth,"locus YAL030W, strain snc1, hits give low values",0.949
same,normalized growth,"locus YBL061C, strain skt5, hits give low values",0.928
same,normalized growth,"locus YBR009C, strain hhf1, hits give low values",0.85 (active)
same,normalized growth,"locus YBR023C, strain chs3, hits give low values",0.941
same,normalized growth,"locus YBR171W, strain sec66, hits give low values",0.92
same,normalized growth,"locus YBR231C, strain swc5, hits give low values",0.943
same,normalized growth,"locus YBR279W, strain paf1, hits give low values",0.963
same,normalized growth,"locus YCL011C, strain gbp2, hits give low values",0.935
same,normalized growth,"locus YCL016C, strain dcc1, hits give low values",0.983
same,normalized growth,"locus YCL069W, strain vba3, hits give low values",0.927
same,normalized growth,"locus YCR088W, strain abp1, hits give low values",0.947
same,normalized growth,"locus YDL005C, strain med2, hits give low values",0.942
same,normalized growth,"locus YDL040C, strain nat1, hits give low values",0.941
same,normalized growth,"locus YDR001C, strain nth1, hits give low values",0.936
same,normalized growth,"locus YDR069C, strain doa4, hits give low values",0.944
same,normalized growth,"locus YDR137W, strain rgp1, hits give low values",0.931
same,normalized growth,"locus YDR159W, strain sac3, hits give low values",0.919
same,normalized growth,"locus YDR195W, strain ref2",0.945
same,normalized growth,"locus YDR297W, strain sur2, hits give low values",0.946
same,normalized growth,"locus YDR334W, strain swr1, hits give low values",0.896 (active)
same,normalized growth,"locus YDR335W, strain msn5, hits give low values",0.951
same,normalized growth,"locus YDR392W, strain spt3, hits give low values",0.733 (active)
same,normalized growth,"locus YEL003W, strain gim4, hits give low values",0.912 (active)
same,normalized growth,"locus YEL037C, strain rad23, hits give low values",0.917 (active)
same,normalized growth,"locus YEL061C, strain CIN8 (second series), hits give low values",0.922
same,normalized growth,"locus YER015W, strain faa2, hits give low values",0.939
same,normalized growth,"locus YER016W, strain bim1, hits give low values",0.955
same,normalized growth,"locus YER111C, strain swi4, hits give low values",0.945
same,normalized growth,"locus YER155C, strain BEM2 (second series), hits give low values",0.946
same,normalized growth,"locus YFR010W, strain ubp6, hits give low values",0.928
same,normalized growth,"locus YGL167C, strain pmr1, hits give low values",0.928
same,normalized growth,"locus YGL173C, strain kem1, hits give low values",0.95
same,normalized growth,"locus YGL227W, strain vid30, hits give low values",0.874 (active)
same,normalized growth,"locus YGL240W, strain doc1, hits give low values",0.95
same,normalized growth,"locus YGL253W, strain hxk2, hits give low values",0.944
same,normalized growth,"locus YHR013C, strain ard1, hits give low values",0.908
same,normalized growth,"locus YHR027C, strain rpn1, hits give low values",0.93
same,normalized growth,"locus YHR142W, strain chs7, hits give low values",0.905
same,normalized growth,"locus YJL092W, strain hpr5, hits give low values",0.932
same,normalized growth,"locus YJL095W, strain BCK1 (second series), hits give low values",0.952
same,normalized growth,"locus YJL115W, strain asf1, hits give low values",0.928
same,normalized growth,"locus YJL129C, strain trk1, hits give low values",0.96
same,normalized growth,"locus YJL154C, strain vps35, hits give low values",0.936
same,normalized growth,"locus YJL164C, strain tpk1, hits give low values",0.916 (active)
same,normalized growth,"locus YJL166W, strain qcr8, hits give low values",0.962
same,normalized growth,"locus YJL187C, strain SWE1, hits give low values",0.939
same,normalized growth,"locus YKL160W, strain elf1, hits give low values",0.998
same,normalized growth,"locus YKR026C, strain gcn3, hits give low values",0.939
same,normalized growth,"locus YKR091W, strain srl3, hits give low values",0.95
same,normalized growth,"locus YLL001W, strain dnm1, hits give low values",1.01
same,normalized growth,"locus YLL026W, hits give low values",0.936
same,normalized growth,"locus YLL041C, strain sdh2, hits give low values",0.939
same,normalized growth,"locus YLR027C, strain aat2, hits give low values",0.98
same,normalized growth,"locus YLR221C, strain rsa3, hits give low values",0.992
same,normalized growth,"locus YLR258W, strain gsy2, hits give low values",0.945
same,normalized growth,"locus YLR262C, strain YPT6 (second series), hits give low values",0.925
same,normalized growth,"locus YLR320W, strain mms22, hits give low values",0.991
same,normalized growth,"locus YLR342W, strain FKS1, hits give low values",0.929
same,normalized growth,"locus YLR357W, strain rsc2, hits give low values",0.991
same,normalized growth,"locus YLR370C, strain arc18, hits give low values",0.937
same,normalized growth,"locus YLR384C, strain iki3, hits give low values",0.925
same,normalized growth,"locus YML120C, strain ndi1, hits give low values",0.96
same,normalized growth,"locus YMR058W, strain fet3, hits give low values",0.929
same,normalized growth,"locus YMR125W, strain sto1, hits give low values",0.989
same,normalized growth,"locus YMR129W, hits give low values",0.928
same,normalized growth,"locus YMR205C, strain PFK2, hits give low values",0.992
same,normalized growth,"locus YMR231W, strain pep5, hits give low values",0.946
same,normalized growth,"locus YNL071W, strain lat1, hits give low values",0.883 (active)
same,normalized growth,"locus YNL209W, strain ssb2, hits give low values",0.957
same,normalized growth,"locus YNL248C, strain rpa49, hits give low values",1
same,normalized growth,"locus YNL322C, strain KRE1 (second series), hits give low values",0.934
same,normalized growth,"locus YNR049C, strain mso1, hits give low values",0.932
same,normalized growth,"locus YOR001W, strain rrp6, hits give low values",0.881 (active)
same,normalized growth,"locus YOR070C, strain gyp1, hits give low values",0.938
same,normalized growth,"locus YOR080W, strain dia2, hits give low values",0.934
same,normalized growth,"locus YOR083W, strain WHI5, hits give low values",0.994
same,normalized growth,"locus YOR106W, strain vam3, hits give low values",0.969
same,normalized growth,"locus YOR265W, strain rbl2, hits give low values",0.948
same,normalized growth,"locus YOR270C, strain vph1, hits give low values",0.895
same,normalized growth,"locus YOR290C, strain snf2, hits give low values",0.941
same,normalized growth,"locus YPL051W, strain arl3, hits give low values",0.988
same,normalized growth,"locus YPL078C, strain atp4, hits give low values",1
same,normalized growth,"locus YPL106C, strain sse1, hits give low values",0.95
same,normalized growth,"locus YPL240C, strain hsp82, hits give low values",0.969
